Consider 40 compounds from PubChem BioAssay (Tox21).

Structures are written as SMILES. Values without a mark were called inactive. The source made the active and inactive calls. Calls follow the shape of the dose curve; as a rule, active = well fitted curve in the direction sought with a large enough effect in the repeat runs; inconclusive = weak or mixed curves; inactive = flat fitted curve, though single readings scatter.
% is scaled to controls: 0 for no effect and ±100 for the full control effect.

This test in a line: qHTS assay to test for compound auto fluorescence at 460 nm (blue) in HepG2 cell free culture (AID 720685). As to conditions: Cell-free culture medium, blue autofluorescence 405/460 nm; series mostly up to 91.3 µM. The source says:
U.S. Tox21 Program National Center for Advancing Translational Sciences [NCATS] NIH Chemical Genomics Center [NCGC] U.S. Environmental Protection Agency [EPA] National Institutes of Environmental Health Sciences [NIEHS] National Toxicology Program [NTP] U.S. Food and Drug Administration [FDA] Tox21 Assay Overview: Compound auto fluorescence often interferes with screening of the compound library against various biological targets and signaling pathways. Some of these compounds may have fluorophoric properties. Such properties may interfere with the assay outputs resulting in false positives and/or negatives. To decrease such complications and ensure the compound activities are relevant in terms of biological response, the Tox21 10K compound library was screened for auto fluorescence. From the fluorophores used as reporter signals in our screening assays, the auto fluorescence equivalencies of compounds against three fluorophores have been evaluated: Triamterene, Fluorescein and Rose Bengal sodium for blue, green and red fluorescence, respectively. The fluorescence intensities were measured using Excitation/Emission wavelengths at 405/460nm, 485/535nm and 540/590nm for blue, green and red labels, respectively. This assay includes the blue fluorescence data.
Tox21 Assay Protocol Summary: 5 uL of culture medium (MEM containing 10% FBS) per well was dispensed into black wall/clear bottom 1536-well plates using a Multidrop Combi Dispenser (ThermoFisher Scientific, Waltham, MA). After 23 nL compound or DMSO vehicle was transferred into assay plate by a pintool work station (Kalypsys, San Diego, CA), fluorescence intensities in the assay plates were measured by an Envision (PerkinElmer, Shelton, CT) plate reader using three labels for measuring blue, green and red fluorescence at […] 460, 535 and 590nm respectively.
Background: Quantitative high-throughput screening tests each substance at several concentrations.
Regarding `CCCOC(=O)Cc1ccc(OCC(=O)N(CC)CC)c(OC)c1`, the compound was called inactive. As to `CCSC(=O)Cl`, the call was inactive. On the same count and under the same terms, the value for `CC(C)NCC(O)c1ccc([N+](=O)[O-])cc1` (stereo not given) was “inactive”. Same read-out and setting: under `O=P(O)(O)c1ccccc1` stands “inactive”; under `CNC(=O)Oc1cc(C)c(N(C)C)c(C)c1`, “inactive”. Take `Cc1ccc(Cl)c(O)c1`: the compound was called inactive. Regarding `CCCCCCC(=O)CCCCCC/C=C/C[C@@H](O)[C@H](O)[C@@](N)(CO)C(=O)O`, the compound was called inactive. The same measure, in the same setting: under `Cl/C=C/CCl` stands “inactive”; under `CC(=O)CN(CC(C)=O)N=O`, “inactive”.

`c1cncc([C@@H]2CCCCN2)c1`: the compound was classed as inactive. On the same count and under the same terms, the value for `CCCCCCC1CCOC1=O` (stereo not given) was “inactive”. Take `C[C@@H](N)[C@@H](O)c1ccccc1`: the fluorescence, % of fluorescent control was -0.105% [at 18.6 µM]. As to `CCOC(=O)COc1ccc(Cl)cc1Cl`, the outcome was inactive. The same measure, in the same setting: the value for `O=C1CC(=O)NC(=O)N1` was “inactive”; that for `CC(C)(C)C(=O)C(Cl)Cl` was “inactive”.

As for `CCOC(=O)c1ncn2c1CN(C)C(=O)c1c(I)cccc1-2`, the outcome was inactive. For `CCN(CCO)CCO`, the result was inactive.

Take `C[C@]12C=CC(=O)C=C1CC[C@@H]1[C@@H]2CC[C@@]2(C)[C@H]1CC[C@]2(C)O`: the outcome was inactive. On the same count and under the same terms, the value for `CCC(=O)c1ccc(Cl)cc1` was “inactive”; that for `CN1COCN(Cc2cnc(Cl)s2)/C1=N\[N+](=O)[O-]` was “inactive”; that for `ClCC1CO1` (stereo not given) was “inactive”.

For the compound `CC(=NC#N)N(C)Cc1ccc(Cl)nc1`, the compound was called inactive. On the same count and under the same terms, under `C[N+]1(C)CCCCC1` stands “inactive”; under `CCCCCCCCBr`, “inactive”.

Consider `CNC(=O)NC(O)C(Cl)(Cl)Cl` (stereo not given), for which the outcome was inactive. The same measure, in the same setting: the value for `COc1cc(CC(C)N)cc(OC)c1OC` (stereo not given) was “inactive”; that for `Cc1ccc(-c2nc3ccc(C)cn3c2CC(=O)N(C)C)cc1` was “inactive”. Turning to `N=C(N)[Se]`, the compound was called inactive. Still for that read-out and setting: the value for `CCC(C(N)=O)N1CCCC1=O` (stereo not given) was “inactive”; that for `CCCC(C)C1(CC)C(=O)N=C(S)NC1=O` (stereo not given) was “inactive”; that for `CON(C)C(=O)Nc1ccc(Br)c(Cl)c1` was “inactive”.

For the compound `O=C/C=C/c1ccco1`, the result was inactive. On the same count and under the same terms, the value for `Cn1c(CCCC(=O)O)nc2cc(N(CCCl)CCCl)ccc21` was “inactive”. With `CCCCS(=O)(=O)Cl`, the outcome was inactive.

With `CC(C)C(C)(N)C#N` (stereo not given), the compound was called inactive.

Turning to `CCOC(=O)N(C)N=O`, the outcome was inactive. With `Cc1ccc2cc(C)ccc2c1`, the outcome was inactive.

Consider `CCOC1Oc2ccc(OS(C)(=O)=O)cc2C1(C)C` (stereo not given), for which the result was inactive. Same read-out and setting: the value for `NC(=O)OCCCc1ccccc1` was “inactive”; that for `C[C@H]1CCCC(=O)CCC/C=C/c2cc(O)cc(O)c2C(=O)O1` was “inactive”.
